# Screening data: PubChem BioAssay, National Center for Advancing Translational Sciences (NCATS)
# PMP22 txn: modulators of PMP22 gene transcription in S16 Schwann cells | S16 Pmp22-F2sN Schwann cells, FLuc/NLuc coincidence luminescence, 24 h | Potency, µM (series often up to 57.5 µM), usual class: inhibitors | actives 2% (n = 43,000); active = clear falling dose curves in both reporters; inconclusive = both reporters move, but less clearly or upward; inactive = either reporter flat; the % is the NLuc reporter signal
#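 Rat S16 Pmp22-F2sN cells, 500-1,000/well in phenol red-free DMEM + 10% FBS, compound-treated 24 h (37C, 5% CO2). Luminescence: FLuc read, Stop&Glo added, NLuc read.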
# S16 F2sN tox: S16 Schwann cell cytotoxicity. S16 Pmp22-F2sN Schwann cells (luciferase reporters placed in the Pmp22 gene) viability, CellTiter-Glo, 24 h. Potency, µM (series often up to 57.5 µM), most hits filed as cytotoxic. actives 0.48% (n = 43,000); note: nearly all actives have a fitted effect of over 65% in size
#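 Seed 500-1,000 S16 Pmp22-F2sN cells per well in phenol-red-free DMEM with 10% heat-inactivated FBS; pin-add 23 nL compound; incubate 24 h at 37C; add CellTiter-Glo, wait 15 min protected from light; read luminescence.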
# SKOV3 invasion: ovarian cancer metastasis inhibition, 3D TME model; SKOV3ip1-GFP adhesion/invasion on 3D omental model, fluorescence; Potency, µM (top dose mostly 45.8 µM), most hits filed as inhibitors; actives 0.1% (n = 46,000); note: nearly all actives have a fitted effect of over 65% in size
#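 Adhesion/invasion was scored as fixed GFP-labeled SKOV3ip1 cell counts (488/509 nm), normalized to DMSO and tomatine controls. Cancer cells in serum-free medium, with four compound doses (0.36-46 umol/L), sat 2 hr at RT then 16 hr at 37 C on a 48 hr fibroblast/mesothelial/ECM culture.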
# mTORC1 inh: reduces mTORC1 signaling in Tsc2 and p53 null MEF cells; Tsc2-/- p53-/- MEF, phospho-rpS6 immunofluorescence/PI, 24 h; Potency, µM (doses to about 38.3 µM), most hits filed as inhibitors; actives 0.78% (n = 44,000); AID 493208; note: nearly all actives have a fitted effect of over 50% in size
#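 Compounds act on Tsc2-/-, p53-/- fibroblasts carrying an empty vector for 24 h before fixation and dual staining for phospho-S6 and DNA (propidium iodide). Values are percentages of cells above a rapamycin-defined pS6/PI threshold.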
# NLuc sat counter: counter-screen for PMP22 expression modulators: NanoLuc inhibition, saturating substrate; shares compounds with PMP22 txn; Secreted NLuc enzyme (filtered S16 cell medium), Nano-Glo luminescence; Potency, µM (series often up to 57.5 µM), hits mostly inhibitors; actives 4% (n = 690)
# NLuc Km ctr: inhibits NanoLuc under Km conditions, PMP22 counter-screen; Potency, µM (series often up to 57.5 µM), most hits filed as inhibitors; shares compounds with PMP22 txn; AID 1508639; actives 5% (n = 690); secreted NLuc enzyme, coelenterazine luminescence, Km conditions
# FLuc counter: inhibits firefly luciferase, PMP22 counter-screen. AID 1508640. shares compounds with PMP22 txn. 690 tested, under 10 active. Potency, µM (series often up to 57.5 µM), hits mostly inhibitors. purified P. pyralis FLuc, luminescence, 10 min
# Target sequence (P08659 whole entry, looked up): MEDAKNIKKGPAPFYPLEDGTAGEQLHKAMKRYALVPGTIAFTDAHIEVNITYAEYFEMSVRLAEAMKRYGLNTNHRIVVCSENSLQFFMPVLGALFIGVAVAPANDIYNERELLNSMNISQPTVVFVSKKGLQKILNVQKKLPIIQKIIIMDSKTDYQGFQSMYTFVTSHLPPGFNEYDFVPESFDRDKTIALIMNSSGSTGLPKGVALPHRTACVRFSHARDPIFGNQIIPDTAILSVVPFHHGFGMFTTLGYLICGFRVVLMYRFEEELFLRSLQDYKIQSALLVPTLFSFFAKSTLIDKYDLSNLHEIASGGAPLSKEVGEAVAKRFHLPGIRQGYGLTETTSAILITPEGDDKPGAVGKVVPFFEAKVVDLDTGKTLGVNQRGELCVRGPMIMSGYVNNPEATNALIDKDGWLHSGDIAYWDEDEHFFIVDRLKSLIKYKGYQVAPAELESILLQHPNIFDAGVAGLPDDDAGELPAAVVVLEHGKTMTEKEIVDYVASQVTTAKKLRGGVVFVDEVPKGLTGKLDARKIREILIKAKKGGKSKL
# S16 F2sN tox cnf: S16 Schwann cell cytotoxicity, confirmatory | shares compounds with PMP22 txn | Potency, µM (titrated, usually from 57.5 µM), actives largely listed as cytotoxic | S16 Schwann cells viability, CellTiter-Glo ATP luminescence, 24 h | actives 7% (n = 690)
# PMP22 txn cnf: confirmation of modulators of PMP22 gene transcription in S16 cells; shares compounds with PMP22 txn; S16 Schwann cells Pmp22-F2sN, dual luciferase, 24 h; Potency, µM (doses to about 57.5 µM), hits mostly inhibitors; actives 22% (n = 690); AID 1508646; active = clear falling dose curves in both reporters; inconclusive = both reporters move, but less clearly or upward; inactive = either reporter flat; the % is the FLuc reporter signal
# PMP22 HiBiT cnf: rat PMP22 protein level modulation, confirmatory; shares compounds with PMP22 txn; S16 Schwann cells Pmp22-HiBiT, luminescence, 48 h; Potency, µM (titrated, usually from 27.9 µM), most hits filed as inhibitors; 95 tested, under 10 active; AID 1508647
# Target sequence (P25094 whole entry, looked up): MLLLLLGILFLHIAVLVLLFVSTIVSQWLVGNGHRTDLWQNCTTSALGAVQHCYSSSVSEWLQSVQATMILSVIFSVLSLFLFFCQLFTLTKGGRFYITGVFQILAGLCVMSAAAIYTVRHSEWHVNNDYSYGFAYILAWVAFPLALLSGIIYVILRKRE
# Numbers stand for hits; 0 = inactive; ? = inconclusive; - = no result given. Shown are actives, neighbours in structure and some others; about 2.6% of the full set was active somewhere. Unless noted, calls come from the whole dose curve; as a rule, active = well fitted curve in the direction sought with a large enough effect; inconclusive = small, poorly fitted or top-dose-only effect, or another doubt; inactive = no such curve, though single readings can be large; an effect the other way counts as inactive or inconclusive.
SMILES,PMP22 txn,S16 F2sN tox,SKOV3 invasion,mTORC1 inh,others
COc1ccc(Cc2ccc(NC(N)=O)cc2)cc1-c1cccc(Cl)c1,-,-,0,-,
COc1ccc(-c2noc(CSc3nnc(-c4ccncc4)n3-c3ccc(C)c(C)c3)n2)cc1,13µM,0,0,0,NLuc sat counter=?;NLuc Km ctr=?;FLuc counter=0;S16 F2sN tox cnf=?;PMP22 txn cnf=?
COc1ccc(C(=O)Nc2cc3c(cc2C(=O)c2ccccc2Cl)OCCO3)cc1,0,0,0,0,
C=C1C(=CC=C2CCC[C@]3(C)[C@@H]([C@H](C)CCCC(C)(C)O)CC[C@@H]23)C[C@@H](O)C[C@@H]1O,-,-,0,-,
O=C(c1cncc(Br)c1)N1CCC(N2CCCC2)CC1,-,-,0,-,
COc1ccc(C2CC(=O)N(CC(=O)Nc3ccc(C)c(Cl)c3)c3ccccc3S2)cc1OC (stereo not drawn),0,0,0,0,
CCCCC(CC)CNC(=O)c1ccc2c(=O)n(Cc3ccc(OC)cc3)c(=O)[nH]c2c1 (stereo not drawn),12µM,0,0,0,NLuc sat counter=0;NLuc Km ctr=0;FLuc counter=0;S16 F2sN tox cnf=0;PMP22 txn cnf=?
Cc1ccc2c(c1)c1c(c(=O)n(-c3cccc(Cl)c3)c(=O)n1CC(=O)NCCC1=CCCCC1)n2C,0,0,0,0,
CCN1CCN(c2nc3c(S(=O)(=O)c4ccc(C)cc4)nnn3c3ccsc23)CC1,17µM,0,0,0,NLuc sat counter=0;NLuc Km ctr=0;FLuc counter=0;S16 F2sN tox cnf=0;PMP22 txn cnf=0
COc1cc(C(=O)NC(c2ccccc2Cl)c2cc(Cl)c3cccnc3c2O)cc(OC)c1OC (stereo not drawn),4.4µM,?,0,0,
Cc1cccc(-n2c(=O)c3c(c4cc(C)ccc4n3C)n(CC(=O)NCCC3=CCCCC3)c2=O)c1,?,0,0,0,NLuc sat counter=0;NLuc Km ctr=0;FLuc counter=0;S16 F2sN tox cnf=?;PMP22 txn cnf=17µM;PMP22 HiBiT cnf=0
O=C(O)[C@@H](c1ccc(OCc2ccc3ccccc3n2)cc1)C1CCCC1,-,-,0,-,
CC1=Nc2cc(C(=O)NCCc3ccccc3)ccc2Sc2c(C)ccc(C)c21,2.7µM,0,0,0,NLuc sat counter=0;NLuc Km ctr=0;FLuc counter=0;S16 F2sN tox cnf=?;PMP22 txn cnf=?
Clc1cccc(N2CCN(c3ncnc4c3nc3n4CCCCC3)CC2)c1,20µM,0,0,0,NLuc sat counter=?;NLuc Km ctr=14µM;FLuc counter=0;S16 F2sN tox cnf=?;PMP22 txn cnf=?
CCCCCCCCc1ccc(CCC(N)(CO)CO)cc1,-,-,0,-,
C[C@H](NC(=O)Cc1cc(F)cc(F)c1)C(=O)N[C@@H]1C(=O)N(C)c2ccccc2-c2ccccc21,-,-,0,-,
COc1cccc(NC(=O)CSc2ncc3c(n2)-c2ccc(Cl)cc2N(C)S3(=O)=O)c1,2.5µM,0,0,0,NLuc sat counter=0;NLuc Km ctr=0;FLuc counter=0;S16 F2sN tox cnf=0;PMP22 txn cnf=?
COc1ccc(N2CCN(C(=O)c3ccc4c(c3)N(Cc3ccc(F)cc3)C(=O)c3ccccc3S4=O)CC2)cc1 (stereo not drawn),?,0,0,0,NLuc sat counter=0.15µM;NLuc Km ctr=0.12µM;FLuc counter=0;S16 F2sN tox cnf=0;PMP22 txn cnf=0
COc1ccccc1N1CCN(C(=O)CSc2nc(-c3ccc(C(C)C)cc3)no2)CC1,?,0,0,0,
COc1ccc(CCNc2ncnc3onc(C)c23)c(OC)c1,4µM,?,0,0,NLuc sat counter=0;NLuc Km ctr=0;FLuc counter=0;S16 F2sN tox cnf=?;PMP22 txn cnf=4µM
CC=C1NC(=O)[C@H]2CSSCCC=C[C@H](CC(=O)N[C@H](C(C)C)C(=O)N2)OC(=O)[C@H](C(C)C)NC1=O,-,-,0,-,
CCN(C(=O)c1c(O)c2c(Cl)cccc2n(C)c1=O)c1ccccc1,-,-,0,-,
Cn1c(=O)c2c(-c3ccccc3Br)n(C(C)(C)C)cc2n(C)c1=O,16µM,0,0,0,NLuc sat counter=?;NLuc Km ctr=0;FLuc counter=0;S16 F2sN tox cnf=?;PMP22 txn cnf=0
Cc1c2cnn(CC(=O)N3CCN(c4ccc(F)cc4)CC3)c(=O)c2c(C)n1Cc1ccc(F)cc1,?,0,0,0,
N=c1n(CCN2CCCCC2)c2ccccc2n1CC(O)COc1ccccc1 (stereo not drawn),?,0,?,-,
SMILES,PMP22 txn,S16 F2sN tox,SKOV3 invasion,mTORC1 inh,others
Cc1cccc(C)c1Nc1c(-c2ccsc2)nc2ccccn12,9.5µM,?,0,0,NLuc sat counter=?;NLuc Km ctr=22µM;FLuc counter=0;S16 F2sN tox cnf=0;PMP22 txn cnf=?
CC(C)C[C@@H](N)[C@H](O)C(=O)N[C@H](C(=O)N[C@H](C(=O)N[C@@H](CC(=O)O)C(=O)O)C(C)C)C(C)C,-,-,0,-,
CCOC(=O)C1CCN(C(=O)c2ccc3c(=O)n4nc(Nc5ccccc5)sc4nc3c2)CC1,5.3µM,0,0,0,NLuc sat counter=?;NLuc Km ctr=?;FLuc counter=?;S16 F2sN tox cnf=0;PMP22 txn cnf=0
COC(=O)COc1ccc(-c2nnc(Nc3ccc(O)cc3)c3ccccc23)cc1,11µM,?,2.5µM,?,NLuc sat counter=12µM;NLuc Km ctr=11µM;FLuc counter=0;S16 F2sN tox cnf=0;PMP22 txn cnf=?
O=S(=O)(c1ccc(Cl)cc1)c1nnn2c1nc(NC1CCCCC1)c1sccc12,?,0,0,0,
COc1ccc(-c2noc(CSc3nnc(C)n3-c3ccc(C)cc3)n2)cc1OC,12µM,0,0,0,NLuc sat counter=22µM;NLuc Km ctr=14µM;FLuc counter=0;S16 F2sN tox cnf=?;PMP22 txn cnf=0
CCOc1ccc(-n2nc3ccc(NC(=O)Cc4ccccc4)cc3n2)cc1,5µM,?,?,0,NLuc sat counter=0;NLuc Km ctr=0;FLuc counter=?;S16 F2sN tox cnf=0;PMP22 txn cnf=0
CCOc1ccc(-c2c(C)nn3c(C)c(C(=O)NCC(C)c4ccccc4)cnc23)cc1OCC (stereo not drawn),17µM,0,0,0,NLuc sat counter=?;NLuc Km ctr=?;FLuc counter=0;S16 F2sN tox cnf=0;PMP22 txn cnf=?
COc1ccc(NC(=O)Cn2c(=O)n(-c3cccc(C)c3)c(=O)c3c2c2cc(C)ccc2n3C)cc1Cl,15µM,0,0,0,NLuc sat counter=0;NLuc Km ctr=0;FLuc counter=0;S16 F2sN tox cnf=0;PMP22 txn cnf=?
COC(=O)c1ccc(NC(=O)CSc2nnc3c4ccccc4n(C(C)C)c3n2)cc1,0,0,0,0,
CCOc1ccc(-c2cnc(NCc3ccc(C(F)(F)F)cc3)n2C)cc1,?,0,0,18µM,
CC1CCN(C(=O)CSc2nnc(NC(=O)Nc3ccccc3)s2)CC1,19µM,0,0,0,NLuc sat counter=?;NLuc Km ctr=?;FLuc counter=?;S16 F2sN tox cnf=?;PMP22 txn cnf=0
Cc1ncc(CO)c2c1Oc1nc(-c3ccccc3)nc(SCC(=O)N3CCCCC3)c1C2,12µM,0,0,0,NLuc sat counter=0;NLuc Km ctr=0;FLuc counter=0;S16 F2sN tox cnf=?;PMP22 txn cnf=?
O=C(C1CCN(c2ncnc3c2nc2n3CCCCC2)CC1)N1CCN(c2cccc(Cl)c2)CC1,?,0,0,0,
COc1ccc(C2CC(=O)N(CC(=O)Nc3cccc(C)c3C)c3ccccc3S2)cc1OC (stereo not drawn),12µM,0,0,0,NLuc sat counter=?;NLuc Km ctr=?;FLuc counter=0;S16 F2sN tox cnf=0;PMP22 txn cnf=0
